CHRM1 antagonist: human CHRM1 antagonism | P11229 | CHO-K1 hM1, Fluo-8 calcium fluorescence, ACh EC80 antagonist | 1.3% of 360,000 active | inhibition, % at 3 µM;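 active means percent inhibition above its own plate's cutoff, namely the mean of that plate's compound wells plus 3 SD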;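 further: peak over basal fluorescence ratio during 140 s after agonist addition; 0% = ACh EC80 plus DMSO and 100% = DMSO alone without agonist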
Target sequence (P11229 whole entry, looked up): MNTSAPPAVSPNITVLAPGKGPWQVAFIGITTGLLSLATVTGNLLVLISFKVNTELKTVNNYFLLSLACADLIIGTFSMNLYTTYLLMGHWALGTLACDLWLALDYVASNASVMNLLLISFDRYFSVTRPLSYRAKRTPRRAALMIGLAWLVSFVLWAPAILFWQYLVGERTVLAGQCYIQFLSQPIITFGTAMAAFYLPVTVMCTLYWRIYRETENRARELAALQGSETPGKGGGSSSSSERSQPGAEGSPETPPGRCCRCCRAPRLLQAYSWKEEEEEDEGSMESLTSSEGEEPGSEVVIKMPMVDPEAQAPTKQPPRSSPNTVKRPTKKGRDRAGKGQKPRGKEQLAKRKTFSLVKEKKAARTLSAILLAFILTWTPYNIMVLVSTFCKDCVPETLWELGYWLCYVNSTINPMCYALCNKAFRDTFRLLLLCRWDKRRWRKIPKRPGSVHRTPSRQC
M1 ag: human M1 muscarinic receptor agonism; P11229; CHO-K1 hM1, Fluo-8 calcium fluorescence, agonist mode; 0% DMSO, 100% acetylcholine EC100; activation, % at 3 µM; 0.33% of 360,000 active; AID 588814;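 active means activation above the run's mean compound activation plus 3 SD, cut at about 16% in these data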;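 further: peak over basal fluorescence ratio within a 140 s kinetic read after compound addition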
CHO-K1 Ca PAM: nonselective activator or artifact in parental CHO-K1 calcium assay; activation, % at 3 µM; ATP EC20, Fluo-8 calcium fluorescence; 0% at ATP EC20, 100% at ATP max; 0.02% of 360,000 active;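 active means activation above the run cutoff, the mean activation of all test compounds plus 3 SD, cut at about 40% in these data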;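 further: peak over basal fluorescence ratio in a 140 s read after ATP addition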
M1 ag parental: nonselective activator or artifact in parental CHO-K1 cells | Fluo-8 calcium fluorescence; scaled to maximal ATP response, vehicle zero | activation, % at 3 µM | 0.48% of 360,000 active | AID 602248; in the data active means activation above about 15%;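 further: untransfected CHO-K1 host cells lacking M1 receptor as counterscreen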
M1 PAM: human CHRM1 positive allosteric modulation | CHO-K1 hM1, Fluo-8 calcium fluorescence, ACh EC20; 0% = ACh EC20, 100% = maximal ACh | activation, % at 3 µM | 0.088% of 360,000 active | AID 588819; in the data active means activation above about 19%, passing the limit was not always enough
CHO-K1 Ca antag: nonselective inhibitor or artifact in parental CHO-K1 cells; ATP-induced calcium, Fluo-8 fluorescence; inhibition, % at 3 µM; 0.6% of 360,000 active; AID 602250;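 active means inhibition above a per-plate cutoff, the plate's mean sample inhibition plus 3 SD, cut at about 24% in these data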;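 further: 0% = DMSO plus EC80 ATP and 100% = DMSO alone without ATP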
The depositor's hits bear a star; . = no result given. The list is not random: actives were taken first. Their share in the collection is about 2.3%.

SMILES	CHRM1 antagonist	M1 ag	CHO-K1 Ca PAM	M1 ag parental	M1 PAM	CHO-K1 Ca antag
O=C(COc1ccccc1C(=O)O)Nc1nc2ccc([N+](=O)[O-])cc2s1	26*	4	4	13	-10	11
COc1cccc(CC2(CO)CCN(CC3=CC[C@H]4C[C@@H]3C4(C)C)CC2)c1	36*	-6	12	15	-24	-7
O=C(c1ccc(Cl)c([N+](=O)[O-])c1)N1CCN(Cc2ccc3c(c2)OCO3)CC1	-4	-12	1	16*	-4	5
CCOC(=O)N1CCN(c2ncnc3c2[nH]c2ccc(F)cc23)CC1	28*	3	-6	9	-15	19
Cc1sc2ncnc(N3CCC(C(=O)Nc4cc(C(F)(F)F)ccc4OCC(F)(F)F)CC3)c2c1C	16	-8	-13	0	-16	-13
CC(Oc1ccc(C(=O)c2ccccc2)cc1)C(=O)Nc1ccc(S(N)(=O)=O)cc1 (stereo not given)	5	14	23	18*	1	0
CN(CC(=O)Nc1ccc(S(=O)(=O)N2CCCC2)cc1)CC(=O)Nc1cccc(F)c1	7	-7	6	18*	-1	2
CCOC(=O)c1c(C)nc2c(c1-c1cc(OC)ccc1OC)C(=O)c1ccccc1-2	-16	-4	11	0	13	-4
O=C(CN1CCCCC1)Nc1ccccc1NC(=O)CN1CCCCC1	-8	-5	-7	0	8	3
CCC(=O)Nc1ccc2c(c1)nc(CCN1CCN(c3ccccc3)CC1)n2C	43*	-9	-23	0	-21	8
CCC(NC(=O)c1cc(COc2ccc(F)cc2Cl)on1)c1ccncc1 (stereo not given)	1	10	-27	14	9	10
Cc1ccc(C(=O)OCC(=O)Nc2cc(Cl)ccc2C#N)o1	-18	-2	11	1	10	-12
COc1cc(NC(=S)N2CCN(C/C=C/c3ccccc3)CC2)cc(OC)c1	-7	-9	18	2	9	-12
CC(Oc1cc(F)ccc1[N+](=O)[O-])C(=O)Nc1ccc(S(=O)(=O)N2CCCC2)cc1 (stereo not given)	73*	-5	2	5	-26	-2
CC(C)c1ccccc1OCCCCN1CCCCC1	64*	-8	-1	1	-27	-8
COc1cc(CNCc2ccc(Br)cc2)cc(OC)c1	7	1	-12	15*	-7	18
O=[N+]([O-])c1ccc2cn[nH]c2c1	-19	0	-10	2	1	35*
COc1ccc(-c2nnnn2C)cc1S(=O)(=O)Nc1ccc(C)cc1C	-2	-2	-10	2	2	6
COc1ccc(N2CCN(C(=O)C(=O)c3c[nH]c4ccccc34)CC2)cc1	9	0	-25	3	-2	8
Cn1c(=O)[nH]c(Nc2ccccc2)c([N+](=O)[O-])c1=O	0	-6	14	3	5	2
O=C(Nn1c(C2CCCCC2)nc2ccccc2c1=O)c1ccc([N+](=O)[O-])cc1	-3	-3	-14	0	11	24*
COc1cccc(NC(=O)c2ccc(CN3CCN(c4ccccc4)CC3)cc2)c1	20*	-7	18	1	-22	-4
CSc1ccccc1C(=O)N1CCc2ccc(NC(=O)c3ccccn3)cc2C1	-1	1	-16	6	-2	25*
Cc1cccc(NC(=O)C2(c3ccc([N+](=O)[O-])cc3)CCCC2)c1	12	4	8	19*	-5	3
CC(=O)c1cn(CC(=O)Nc2ccccc2C(F)(F)F)c2ccccc12	-5	3	-23	1	3	27*
SMILES	CHRM1 antagonist	M1 ag	CHO-K1 Ca PAM	M1 ag parental	M1 PAM	CHO-K1 Ca antag
O=C1c2ccccc2C(c2nnnn2Cc2ccccc2)N1Cc1cccs1 (stereo not given)	.	.	28	2	.	-29
COc1ccc(/C=C(\NC(=O)c2ccc(OC)cc2)C(=O)Nc2cccc(C(=O)O)c2)cc1	-8	-4	4	1	3	-13
Cc1cc(NC(=O)CSCC(=O)NCc2cccc(C(F)(F)F)c2)no1	-12	-1	24	1	2	-13
CC(C)(C)c1ccc(C(=O)NC(=S)NNC(=O)c2cccs2)cc1	27*	92*	-16	85*	-28	10
CCCN(CCC)CCCNc1ccc(C(=O)Nc2cccc(OC)c2)cc1[N+](=O)[O-]	40*	-7	6	1	-24	-15
O=C(NN1C(=O)NC2(CCCCC2)C1=O)c1ccc(-c2ccc(Cl)cc2)o1	29*	-5	-6	1	-15	-15
O=C(O)C1CCC(CNCc2ccccc2Cl)CC1 (stereo not given)	3	-10	6	0	-5	-4
Cc1noc(-c2ccccc2)c1NC(=O)Nc1ccc(Cl)cc1	41*	0	6	15*	-24	2
C=CCN1C(=O)/C(=C/C=C2/N(CC)c3ccc(S(=O)(=O)N(C)C)cc3N2CC)SC1=S	8	17*	15	8	0	-11
CCN(CC)C(CNC(=O)CSc1nnnn1-c1ccc(C)c(C)c1)c1ccco1 (stereo not given)	8	-8	13	0	-10	-16
O=C(O)CNC(=O)C1(NC(=O)OCc2ccccc2)CCCC1	-11	0	15	1	5	-15
O=C(C(Cc1ccccc1)n1cccc1)N1CCCCC1 (stereo not given)	-9	-5	14	0	8	-2
CCC(NC(=S)NCc1ccc(F)cc1)c1ccc(C)cc1 (stereo not given)	14	2	10	8	-15	1
COc1cc(-c2cc3nc4ccccc4n3c(N)c2C#N)cc(OC)c1OC	37*	-1	0	7	-14	2
COc1cccc(NC(=O)Nc2cc(C)ccc2OC)c1	-4	-8	14	0	5	-9
CN1CCN(S(=O)(=O)c2ccc(NC(=O)Nc3cccc(Cl)c3)cc2)CC1	13	-3	18	4	7	12
COc1ccc(Br)cc1C=NNS(=O)(=O)c1ccc(C)cc1	33*	1	-7	0	-19	20
COc1ccc(-c2ccc(C(=O)NCc3ccncc3)c3occc23)c(C)c1	42*	-1	-13	11	-17	42*
CN(C)C/C=C/C(O)(c1ccccc1)c1ccccc1	97*	-7	19	1	-26	-4
Nc1nc(Nc2ccccc2F)sc1C(=O)c1ccccc1	-3	17*	13	10	11	-21
CCOc1ccc(C(=O)Cn2cnc3ccccc3c2=O)cc1	28*	-8	-2	2	-12	-19
Cc1ccn(CCC(=O)Nc2ccc3c(c2)OCO3)n1	0	-2	9	2	2	-12

Compound activity (PubChem BioAssay)
